High-throughput results: PubChem BioAssay, several laboratories
CYP2C19 activ – activators of human cytochrome P450 2C19. P33261. recombinant CYP2C19, luciferin-H EGE luminescence; hits give high values; 0 = fully inhibited enzyme, 1 = untreated enzyme. activation factor at 5 µM. 96,000 tested, under 10 active. AID 1025;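 active = activation factor of at least 2 at 5 µM in the primary screen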
Cav32 inh – inhibitors of human Cav3.2 T-type calcium channel; O95180; Cav3.2-expressing cells, Fluo-4 calcium fluorescence FDSS; hits give low values; B-score at 10 µM; 100,000 tested, 4% active;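 active = single-dose well whose peak fluorescence ratio is a statistical outlier from its plate by either plate-standardised score or position-corrected B-score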
CYP2C9 inh – human CYP2C9 inhibition | CYP2C9 Supersomes, luciferin-H conversion, luminescence | 96,000 tested, 20% active | inhibition, % at 5 µM | AID 777 | P11712;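 active = blocking of liver enzyme CYP2C9 beyond about 50% at 5 µM, limit read from the data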
Target sequence (P11712 whole entry, looked up): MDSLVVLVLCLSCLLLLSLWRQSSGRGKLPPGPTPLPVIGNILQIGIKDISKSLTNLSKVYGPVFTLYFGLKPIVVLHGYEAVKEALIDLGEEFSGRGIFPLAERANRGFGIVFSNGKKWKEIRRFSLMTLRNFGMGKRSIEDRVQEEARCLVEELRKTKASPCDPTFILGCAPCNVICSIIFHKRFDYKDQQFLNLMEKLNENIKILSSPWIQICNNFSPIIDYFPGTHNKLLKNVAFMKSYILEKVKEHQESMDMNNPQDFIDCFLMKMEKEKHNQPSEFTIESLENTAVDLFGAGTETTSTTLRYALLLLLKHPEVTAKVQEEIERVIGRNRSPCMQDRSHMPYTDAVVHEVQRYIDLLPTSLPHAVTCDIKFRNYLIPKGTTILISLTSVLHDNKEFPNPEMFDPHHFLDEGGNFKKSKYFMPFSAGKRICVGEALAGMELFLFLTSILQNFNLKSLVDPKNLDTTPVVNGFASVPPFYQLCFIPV
CYP2C19 inhib – inhibitors of human CYP2C19; P33261; CYP2C19 Supersomes, luciferin-H EGE luminescence, 30 min; inhibition, % at 5 µM; 96,000 tested, 21% active;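 active = CYP2C19 inhibition above a set limit at 5 µM in the primary screen, cut at about 50% in these data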
CYP2C9 act – increases human cytochrome P450 2C9 activity; AID 1024; recombinant CYP2C9, luciferin-H conversion, luminescence; hits give high values; factor 1 = untreated enzyme, 0 = blocked; activation factor at 5 µM; P11712; 96,000 tested, 1.4% active;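 active = activation factor of 2 or more for CYP2C9 at a 5 µM dose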
Each line names hits and unclear results; the compound was inactive in the other large screens. Hits are enriched below; roughly 27% of the tested compounds scored in any of these assays.

O=C(c1ccccc1Nc1ccc(SC(F)F)cc1)N1CCCCCC1	Cav32 inh -6.8, CYP2C9 inh 60, CYP2C19 inhib 84
Cc1ccc2c(c1)N(Cc1ccc3c(c1)OCO3)C(=O)C(C)O2 (stereo not drawn)	CYP2C19 inhib 60.9
Cc1cc(C)n(-c2nnc(C)n2/N=C/c2ccccc2OCc2ccccc2Cl)n1	Cav32 inh -5.6, CYP2C9 inh 52, CYP2C19 inhib 56
Cc1ccc(C(=O)C2C(=O)c3ccccc3C2=O)cc1	CYP2C9 inh 77.0
C=CCn1c(C)cc(C(=O)CSc2ccc(NC(C)=O)cc2)c1C	CYP2C19 inhib 91
Fc1ccc(NCc2nnc(SCc3nnc(-c4ccccc4)o3)n2CC2CCCO2)cc1 (stereo not drawn)	none
CCc1cccc(C)c1NC(=O)C1=C(C(=O)O)CCCC1	none
CCOC(=O)c1sc2nc(NC(=O)C3CC3)sc2c1C	CYP2C19 inhib 53
O=C(CN1CCC(C(=O)c2ccc3c(c2)OCCO3)CC1)NC1CCCC1	CYP2C19 inhib 84
CC(=O)c1ccc(NC(=O)/C(=C\c2ccccc2)NC(=O)/C=C/c2ccccc2)cc1	CYP2C9 inh 53
Cc1c(NC(=O)CC(=O)Nc2c(C)n(C)n(-c3ccccc3)c2=O)c(=O)n(-c2ccccc2)n1C	none
Cc1onc(-c2ccccc2)c1C(=O)Nc1nc(-c2ccccc2)cs1	CYP2C9 inh 72, CYP2C19 inhib 70
O=C(NCCCn1ccnc1)C(=O)NCc1ccccc1	none (no result: CYP2C19 activ, CYP2C9 inh, CYP2C19 inhib, CYP2C9 act)
O=C(NCc1ccco1)c1cccc(S(=O)(=O)N2CCCCC2)c1	none (no result: CYP2C19 activ, CYP2C9 inh, CYP2C19 inhib, CYP2C9 act)
CC(NC(=O)Cc1cccs1)c1ccc2c(c1)OCO2 (stereo not drawn)	none
CC(C)N(C(=O)CSc1nc2ccccc2n1Cc1ccc(F)cc1)C(C)C	Cav32 inh -6.3 (no result: CYP2C19 activ, CYP2C9 inh, CYP2C19 inhib, CYP2C9 act)
N#C/C(C(=O)Oc1ccccc1)=C1\C=Cc2ccccc2N1	none
CC(C)(C)NC(=S)Nc1ccc(Br)cc1	none
O=S(=O)(NCc1cc(-c2ccccc2Cl)no1)c1ccc(Cl)cc1	Cav32 inh -7.18, CYP2C19 inhib 93.4
N#CC1=C(N)C(C#N)(C#N)C2(C(=O)Nc3ccccc32)C2CCCC=C12 (stereo not drawn)	CYP2C9 inh 55.3
O=C(O)c1c(Cl)c(Cl)c(Cl)c(Cl)c1C(=O)N1CCCC1	none
Cc1cc(C(=O)OCC(=O)N2CCCC2)c2ccccc2n1	none
O=C(OCC#CCSc1nc2ccccc2s1)c1ccco1	CYP2C9 inh 72, CYP2C19 inhib 83
COc1cc(/C=C/C(=O)O)ccc1O	none (no result: CYP2C19 activ, CYP2C9 inh, CYP2C19 inhib, CYP2C9 act)
CN1C(C(=O)NCC2CC2)CC2Cn3c(nc4cc(Cl)c(Cl)cc43)C21 (stereo not drawn)	none (no result: CYP2C19 activ, CYP2C9 inh, CYP2C19 inhib, CYP2C9 act)
C=CCNc1nc(N2CCOCC2)c(C#N)c2c1CN(C)CC2	none
Cc1c(OCC(=O)OC(C)(C)C)ccc2c3c(c(=O)oc12)CCC3	none (no result: Cav32 inh)
COc1ccc(NC(=O)c2ccc(C)cc2Cl)c([N+](=O)[O-])c1	CYP2C9 act 3.6
O=C(O)CNc1nc(Cl)ccc1[N+](=O)[O-]	none
COc1ccccc1-c1cc(C(=O)N/N=C/c2ccc(C)s2)c2ccccc2n1	CYP2C9 inh 99.6, CYP2C19 inhib 74.9 (no result: Cav32 inh)
CC(C)(C)CC(=O)NC(=S)N1CCCCCC1	none
CCCOC(=O)Nc1ccc(N2CCCCC2)cc1	none (no result: Cav32 inh)
COC(=O)Cn1c(SCc2ccccc2)nc2ccccc21	CYP2C19 inhib 58
COc1ccc(OC)c(S(=O)(=O)NCCO)c1	none
CCN1C(=O)c2cccc3c(S(=O)(=O)Nc4nc(C)cs4)ccc1c23	CYP2C9 inh 92.6
CC(C)CNS(=O)(=O)c1ccc(CCC(=O)Nc2cc(Cl)ccc2Oc2ccccc2)cc1	Cav32 inh -6.2, CYP2C9 inh 73
O=C(NCC(=O)N(Cc1cccs1)C(C(=O)NC1CCCC1)c1ccncc1)c1ccco1 (stereo not drawn)	CYP2C9 inh 72, CYP2C19 inhib 61
Cc1cc(C(=O)OCC(=O)N2CC(C)CC(C)C2)c(C)o1 (stereo not drawn)	CYP2C19 inhib 55
COC(=O)C1=C(CSc2nccn2C)NC(=O)NC1c1cc(C)ccc1C (stereo not drawn)	none
CN(C)c1cc[nH]c(=O)c1C#N	none
COC(=O)C(NC(C)=O)(Nc1nc2ccc(C)cc2s1)C(F)(F)F (stereo not drawn)	CYP2C9 inh 78, CYP2C19 inhib 75
Cc1ccccc1CNC(=O)c1ccccc1C(=O)O	none (no result: CYP2C19 activ, CYP2C9 inh, CYP2C19 inhib, CYP2C9 act)
CC1(C)c2[nH]c3ccccc3c2C[C@@H]2C(=O)N(Cc3ccco3)C(=O)N21	none (no result: CYP2C19 activ, CYP2C9 inh, CYP2C19 inhib, CYP2C9 act)
Cc1ccccc1-c1c(C)oc2cc(O)ccc2c1=O	CYP2C9 act 2.2
CCCCC1CC(/C(C)=N/NC(N)=O)OC1=O (stereo not drawn)	none
Cc1nc2cccc(C)n2c(=O)c1Cl	none
c1cnc(Oc2ccc3oc4ccccc4c3c2)nc1	CYP2C19 inhib 63
CC(C)CCn1c(SCC(=O)OCn2nnc3ccccc3c2=O)nc2ccccc2c1=O	none
CCOc1ccc(-c2cc(C(=O)O)c3ccccc3n2)cc1	CYP2C9 inh 57
CCN(CC)S(=O)(=O)c1ccc2oc(C(=O)NCc3ccc(F)cc3)c(C)c2c1	Cav32 inh -6.8, CYP2C9 inh 59, CYP2C19 inhib 58
COCCCn1c(SCc2cccc(C(F)(F)F)c2)nc2cc(OC)c(OC)cc2c1=N	CYP2C9 inh 82
Cc1nn(C)c(C)c1S(=O)(=O)N1CCC(C(=O)NCCC2=CCCCC2)CC1	CYP2C9 act 2.1
CC1CC(C)CN(C(=O)c2cc3c(s2)CCC3)C1 (stereo not drawn)	none
O=C(Oc1cccc2cccnc12)c1ccc2c(c1)OCCO2	CYP2C9 act 3.3
CCCCCC(=O)Cc1cc(O)cc2c1C(=O)Oc1cc(O)c(C(=O)O)c(CCCCC)c1O2	none (no result: CYP2C19 activ, CYP2C9 inh, CYP2C19 inhib, CYP2C9 act)
O=C(NC1CCCCC1)C(c1cccs1)N(Cc1cccs1)C(=O)c1ccco1 (stereo not drawn)	Cav32 inh -4.1, CYP2C9 inh 53, CYP2C19 inhib 55
COc1ccc(C(=O)Nc2cccc(C)c2)cc1	CYP2C19 inhib 71
COc1ccc2c(c1)c(CC(=O)Nc1ccc(C)cc1)c(C)n2C(=O)c1ccc(Cl)cc1	Cav32 inh -3.9, CYP2C9 inh 89, CYP2C19 inhib 69
Cc1cc(C)c(C2=CC(c3ccccc3)n3ncnc3N2)cc1C (stereo not drawn)	none (no result: CYP2C19 activ, CYP2C9 inh, CYP2C19 inhib, CYP2C9 act)
CC1CCN=C(N)S1 (stereo not drawn)	none (no result: CYP2C19 activ, CYP2C9 inh, CYP2C19 inhib, CYP2C9 act)
CCOC(=O)/C=C/C(=O)OCC(=O)Nc1ccc(Cl)cn1	Cav32 inh 3.37
COc1ccc(Nc2nnc(SCC(=O)N3CCCC3)s2)cc1	none (no result: Cav32 inh)
O=C(NCc1ccccc1)c1csc2c1CCCCC2	CYP2C9 act 4
Cc1nn(C(C)(C)C)c(OC(=O)c2ccco2)c1Sc1ccccc1	CYP2C9 inh 61.4
CCC(C)C(NC(=O)c1ccccc1NC(=O)c1ccco1)C(=O)O (stereo not drawn)	none
Cc1ccc(CNC(=O)C2CCN(S(=O)(=O)N3CCOCC3)CC2)cc1	none
Cc1cc(C)c2cc(C#N)c(NCCOC(=O)c3ccccc3C)nc2c1	CYP2C9 inh 68, CYP2C19 inhib 62
